Structures are written as SMILES. Screen size: about 69,000 compounds; about 8,600 (12%) showed an effect of 50% or more. Many of the other results were omitted from the sample, so strong results are more common in it than they were.

The test system of this assay is Plasmodium berghei. Put plainly: Screen against P. berghei liver stage (PbLuc), transformed with Luciferase, at 10uM. Format: functional, HepG2. As to conditions: tested at 10 uM.
Consider `Cc1cnn(CC2CN(c3ncnc4c3CCC4)CCO2)c1` (configuration not stated), for which the INHIBITION stood at 63%.
Regarding `CCC(C(=O)NCc1nc(C)cc(C(F)(F)F)n1)n1cccn1` (configuration not stated), the INHIBITION amounted to 8.08%.
The same measure for `CNS(=O)(=O)CCn1cc(-c2cc3c(cc2OC)CCC3)nn1`: 37.3%; for `CCN(CC)CCCN1CCN(c2nc(C)cnc2C)CC1`: 71.1%; for `Cc1ccc(NC(=O)Cn2cc(I)cn2)cc1C`: 66.5%.
For `O=C1[C@@H]2CN(c3ncccc3Cl)C[C@]2(C(=O)O)CN1CC1CC1` the value was 39.1%; for `O=C1CCC2(CCC(NC3CCOCC3)CC2)N1Cc1ccccc1` (configuration not stated), -47.9%; for `CN(Cc1cccc(O)c1)CC1CCCN(CCc2ccc(Cl)cc2)C1` (configuration not stated), 73.5%.
Turning to `Cn1cc(C(=O)N2CC[C@@H]3[C@@H]2CCN3c2ncc(F)cn2)cn1`, the INHIBITION stood at 2.4%.
The same measure for `Cc1nccc(C2CCCCN2Cc2ccc(F)cc2)n1` (configuration not stated): 41.2%; for `Cn1cc(C(=O)Nc2ccc(CC(=O)NCC(F)(F)F)cc2)nn1`: 50.5%; for `CCCNC(=O)c1nn(CC)cc1NC(=O)C(C)n1ncc(Cl)c1C` (configuration not stated): 8.49%.
With `O=C(c1cnc(-c2cnccn2)s1)N1CCCC(n2cccn2)C1` (configuration not stated), the INHIBITION turned out to be 10%.
Consider `Cc1ccsc1CN1C[C@@H]2COC[C@]2(COCC(=O)N(C)C)C1`, for which the INHIBITION is -4.32%.
`Cc1ccsc1CNC1CCCN(Cc2noc(C3CC3)n2)C1` (configuration not stated): the INHIBITION was 31.8%.
As to `CC(C)(C)c1n[nH]c(C2CN(C(=O)c3cnc[nH]3)CCO2)n1` (configuration not stated), the INHIBITION amounted to -42.1%.
Turning to `CCc1nnc(CN(C)Cc2cccc(C(=O)Nc3cnn(C)c3)c2)o1`, the INHIBITION is 28.7%.
In the case of `Cc1c[nH]nc1C1CCN(C(=O)C2CCCC2)C1` (configuration not stated), the INHIBITION was 65.7%.
On to `CN(Cc1ncnn1C1Cc2ccccc2C1)C1CCS(=O)(=O)C1` (configuration not stated), for which the INHIBITION is reported as 25.4%.
`Cc1nc(CNC2CCc3nc(C(C)C)nn3C2)oc1C` (configuration not stated): the INHIBITION came out at 75.2%.
Consider `Cc1nc(CN2CCCC(NCCOc3cccc(C#N)c3)C2)no1` (configuration not stated), for which the INHIBITION is listed as 0.914%.
For `Cc1cccc(CN(C(=O)NCc2ccccn2)C2CC2)c1`, the INHIBITION came to 19.4%.
For `O=C1CC(c2cccs2)Cc2[nH]c(=O)c(C(=O)NC3CCCC3)cc21` (configuration not stated), the INHIBITION was determined as 59.5%.
For `Cc1noc(C)c1CN1CCC2(COCc3cnc(N(C)C)nc32)C1` (configuration not stated), the INHIBITION is 1.9%.
Consider `Cc1cccc(C(=O)N2CCN(S(C)(=O)=O)[C@@H](C)C2)c1Cl`, for which the INHIBITION came to 22.6%.
On to `CCN1CC2(CCOCC2)c2cc(NS(=O)(=O)CC)ccc21`, for which the INHIBITION was 38.5%.
On to `OCC1CCN(Cc2cc3c(cc2Br)OCCO3)CC1`, for which the INHIBITION is listed as 34.5%.
As for `CCCc1cc(=O)[nH]c(-c2ccccc2CN(C)CCC(C)C)n1`, the INHIBITION is recorded as 36.6%.
`CC(=O)Nc1ccc(Oc2cc(C)nc(C3CCCNC3)c2)cc1` (configuration not stated): the INHIBITION came out at 14.355%.
The same measure for `COc1cccc(CC(=O)N2CCc3ncnc(NCCO)c3CC2)c1`: 64%.
As for `Cc1cc(C)nc(CN(C)C(=O)c2ccccc2C2CCNC2)c1` (configuration not stated), the INHIBITION was 47.2%.
Regarding `Cc1ncoc1C(=O)N1CCOC(CCCC(C)C)C1` (configuration not stated), the INHIBITION is -7.81%.
For `Cc1ccoc1C1=NNC(=CN2CCOC(Cn3cccn3)C2)O1` (configuration not stated), the INHIBITION is -50.5%.
As for `Cn1c2ccc(F)cc2c2ncn(CCCN(CCO)CCO)c(=O)c21`, the INHIBITION is 24.7%.
With `O=C(Cc1n[nH]c2ccccc12)N1CCCC1Cn1cccn1` (configuration not stated), the INHIBITION came to 24%.
Take `Cc1cc(C)nc(Nc2cccc(C3CCCN(C)C3)n2)n1` (configuration not stated): the INHIBITION is 28.4%.
Turning to `CCN(CC)c1ccc(NS(=O)(=O)c2cncc(F)c2)cn1`, the INHIBITION is on record as 46.8%.
Turning to `Cc1c(C)n(Cc2ccncc2)c2nc3c(c(N)c12)CCCC3`, the INHIBITION came to 44.1%.
Turning to `CCc1nc(C2CCCN2CC(=O)NCCc2ccsc2)no1` (configuration not stated), the INHIBITION was found to be 25.6%.
Consider `Cc1cc(NCCc2c(C)n[nH]c2C)nc(-c2cccnc2)n1`, for which the INHIBITION is 16.69%.
`Cc1nnn2c1COCC(CNC(=O)c1ccc[nH]1)C2` (configuration not stated): the INHIBITION is on record as 26.5%.
Turning to `O=C(CS(=O)(=O)Cc1cc(Cl)c2c(c1)OCO2)N1CCCC1`, the INHIBITION was 21%.
On to `CCC[C@H]1CN(S(=O)(=O)c2c(C)noc2C)C[C@@H]1N`, for which the INHIBITION is reported as -28.9%.
Consider `O=C(NCCCn1nc2ccccn2c1=O)Nc1ccccc1Cl`, for which the INHIBITION is 7.12%.
`COCC1CN(CC2CC2)Cc2nccn2C1` (configuration not stated): the INHIBITION was 35.7%.
The same measure for `CC(C)(CO)Nc1cc(-c2ccccc2)ncn1`: 29.3%.
For `CN1CC(=O)N(c2cccc(F)c2)CC12CCN(S(=O)(=O)C1CC1)C2` (configuration not stated), the INHIBITION is on record as 5.44%.
For `CCN(Cc1cccc(C(=O)Nc2cn(C)nn2)c1)[C@H]1COC[C@@H]1O`, the INHIBITION was 35.7%.
With `CCn1c(NCc2cccnc2)nc2c(C)nn(C)c2c1=O`, the INHIBITION is given as -9.73%.
Take `CC(C)(C)Oc1ccc(NCC(=O)NCc2ccco2)cc1`: the INHIBITION is recorded as 16.1%.
In the case of `Cc1ccn(CCC(=O)NCc2ccco2)n1`, the INHIBITION worked out at 26%.
Take `Cc1nnc([C@H]2C[C@H]3OCC[C@H]3N(S(=O)(=O)C3CC3)C2)o1`: the INHIBITION came to 26%.
The same measure for `CCc1nc(CN2CCCN(c3cnc4ccccc4n3)CC2)no1`: 40.5%; for `COc1cccc(C(=O)N2C[C@@H](c3ccccc3)[C@@H]3NCCCC[C@@H]32)c1`: 5.11%; for `Cc1ccccc1C(CNC(=O)CSc1nnc(N)s1)N(C)C` (configuration not stated): 54.7%.
Turning to `CC(=O)N(Cc1ncc(C)o1)C1CCN(Cc2sc(C)nc2C)C1` (configuration not stated), the INHIBITION is on record as -2.19%.
For `CS(=O)(=O)N1CCCC1Cn1cccn1` (configuration not stated) the value was 20.8%; for `O=c1cc(CNS(=O)(=O)C2CC2)nc2n1CCCN(CC1CC1)C2`, 33.1%; for `CCC1CC(=O)NCc2nc3sc(C)cn3c21` (configuration not stated), 53.3%.
Take `NC(=O)CN1CCOCC(Cc2ccccc2)C1` (configuration not stated): the INHIBITION turned out to be -4.51%.
Take `COc1ccc(CNc2nc(C3CC3)no2)cc1OC`: the INHIBITION was 25.6%.
For `Cc1ccncc1NC(=O)C1CSc2ncc(C)c(=O)n2C1` (configuration not stated), the INHIBITION is on record as 43.8%.
Regarding `COC(=O)C(CNC(=O)Nc1nncs1)Cc1ccc(O)cc1` (configuration not stated), the INHIBITION turned out to be 51%.
For the compound `CCS(=O)(=O)NCc1nc(C)cc(N2CCOCC2)n1`, the INHIBITION turned out to be 65.2%.
With `CN(Cc1ccco1)[C@@H]1CN(Cc2ccsc2)C[C@@H]2CCCO[C@@H]21`, the INHIBITION was found to be 17.5%.
The same measure for `COc1ccc2c3c1CN(C(C)=O)CC3=CC(C)(C)CO2`: 52.5%; for `Cc1cnn(CC2CCN(CC(O)COc3ccccc3)CC2)c1` (configuration not stated): 14.5%; for `Cc1noc(-c2ccc(N3CCC(C(=O)N4CCCC4)CC3)nc2)n1`: 76.7%.
For `O=C(Cc1c[nH]c(=O)[nH]c1=O)N1CCC2(CCC(=O)N(C3CC3)C2)CC1`, the INHIBITION was 58.2%.
Turning to `CCOc1cc(C)nc(N2CCN(C(=O)c3cc(C)on3)CC2)n1`, the INHIBITION was 19.4%.
In the case of `Cn1cnc(CNC(=O)c2ccccc2-n2cc(CN)cn2)c1`, the INHIBITION was -5.71%.
Regarding `CNC(=O)C1CN(C(=O)c2ccncc2)CCN(S(C)(=O)=O)C1` (configuration not stated), the INHIBITION was 7.7%.
Take `CN(Cc1cn2c(n1)CN(c1ncc(F)cn1)CC2)Cc1ccco1`: the INHIBITION was found to be 22.7%.
For `CC(C)c1nccn1-c1cccc(C2CCCN(S(=O)(=O)N(C)C)C2)n1` (configuration not stated) the value was 50.1%; for `COc1cccc(CNC(=O)CCOc2ccccc2C)c1`, 2.43%; for `Nc1nccc(C2CCN(c3cnccn3)C2)n1` (configuration not stated), 30.5%.
Take `CSc1ccc(CNC(=O)NCC(O)c2cccc(F)c2)cc1` (configuration not stated): the INHIBITION is recorded as 19.6%.
Turning to `CNC(=O)[C@@H]1C[C@H]2CN(Cc3ccco3)C[C@H]2N1C`, the INHIBITION is given as -5.1%.
Turning to `COc1cc(CNCC(O)c2ccccc2)cc2c1OCO2` (configuration not stated), the INHIBITION was -54.6%.
Take `CSCCC(=O)N1CCCN(c2ccccc2C)CC1`: the INHIBITION came out at 34.1%.
As to `CCO[C@H]1CCN(S(=O)(=O)c2cn(C)cn2)[C@H]1Cc1ccccc1`, the INHIBITION is recorded as -55.5%.
As to `CCc1ccc2nc(NCCCN(CCO)CCO)cc(C)c2c1`, the INHIBITION amounted to 42%.
For `Cc1nn(C)c(C)c1C(=O)N1CCN(C(=O)CC2CCCCC2)CC1` the value was 39.4%; for `Cc1ccsc1[C@@H]1CCN(C(=O)CCc2nc3ccccc3[nH]2)C[C@H]1O`, -27.5%.
The same measure for `O=C(CCCn1cncn1)N1CCC2(CC1)[C@H](O)C[C@@H]2OCCO`: 54.4%; for `Cc1nccn1CC1CCCN1S(=O)(=O)Cc1cccc(C#N)c1` (configuration not stated): 45.7%.
As for `NC(=O)CN1CCCN(C(=O)Cc2ccc(F)c(Br)c2)CC1`, the INHIBITION is given as 14.4%.
On to `CN(C)C(=O)N1C[C@@H](C(=O)NCc2ccco2)C[C@H]2OCC[C@H]21`, for which the INHIBITION is -28%.
Take `NC(=O)c1ccc2c(c1)nc1n2CCN(Cc2ccccc2)C1`: the INHIBITION is 16.6%.
The same measure for `CC(C)C[C@H](N)COc1cccc(F)c1Oc1ccccc1`: 48%; for `O=C(NC1CCC1)C1=NOC2(CCN(Cc3ccco3)C2)C1` (configuration not stated): 64.9%.
Consider `Cc1noc(C)c1-c1cncc(CC2CCN(C(=O)c3cc[nH]n3)C2)n1` (configuration not stated), for which the INHIBITION was 22%.
The same measure for `Cc1cccc(CN2C[C@@H]3COC[C@]3(CNC(=O)c3cccn3C)C2)n1`: -17.1%; for `CC(=O)N(Cc1ncc(C(C)C)o1)C1CCN(CCC#N)C1` (configuration not stated): -6.865%.
With `COc1ccnc(N2CCC(=O)N(CC3CC3)C(C(C)C)C2)n1` (configuration not stated), the INHIBITION stood at 50.3%.
For the compound `Cc1cccc(NC(=O)N2CCN(Cc3noc(C4CC4)n3)CC2)c1`, the INHIBITION is reported as 46.2%.
For the compound `Cc1cccc(S(=O)(=O)N2CCCc3c(c(=O)n(C)n3C)C2)c1`, the INHIBITION is recorded as 70.4%.
The same measure for `COc1cc(N2CCN(Cc3ccsc3)C(CCO)C2)nc(N)n1` (configuration not stated): 23.3%; for `Cc1ccoc1C(=O)NC1CCN(Cc2ccccc2C#N)CC1`: -9.37%.
For `c1ccc(Cc2nnc(CN3CCCCC3Cn3cncn3)o2)cc1` (configuration not stated) the value was 24%; for `O[C@H]1CCN(Cc2ccoc2)[C@H]1Cc1cccnc1`, 41.4%.
On to `COCCN1CCCC1c1nccnc1Nc1nc(C)cs1` (configuration not stated), for which the INHIBITION is on record as 16.9%.
`CC(C)N1CCCC1c1cc(C(F)(F)F)[nH]n1` (configuration not stated): the INHIBITION came to -7.7%.
For `CCn1ccnc1CN1CCN(CC(=O)NC(=O)NC2CC2)CC1`, the INHIBITION was -3.95%.
With `Cc1cc(N(C)Cc2snnc2C)nc(-c2cccnc2)n1`, the INHIBITION came to -26.2%.
For `CC(=O)N(CCc1ccccc1)CC(=O)NC(C)(C)C#N`, the INHIBITION is given as 59.7%.
For the compound `CN(Cc1ccccc1O)CC1CCCN(CCc2ccc(Cl)cc2)C1` (configuration not stated), the INHIBITION is reported as 5.36%.

(Values after ChEMBL document CHEMBL4513216, “Probing the Open Global Health Chemical Diversity Library for Multistage-Active Starting Points for Next-Generation Antimalarials” (ACS Infect Dis, 2020).)
